This is a sample that favours compounds with a hit; in the whole collection about 2.3% have one here.
Bcl-xL primary – Bcl-xL (human) inhibition; Q07817; GST-Bcl-xL / FITC-Bim BH3 peptide fluorescence polarization; inhibition, % at 10.9 µM; hit rate 0.7% among 320,000;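 active = inhibition above the mean of all tested compounds plus 3 SD, cutoff set per campaign, cut at about 30% in these data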;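 note: 0% = DMSO wells and 100% = unlabeled Bim-BH3 peptide competitor; inhibitors lower millipolarization by displacing the labeled peptide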
GLD-1 TGE inh – GLD-1-TGE RNA interaction inhibition (C. elegans); purified GLD-1 + fluorescein TGE RNA, fluorescence polarization; inhibition, % at 5.96 µM; hit rate 0.44% among 320,000; AID 2280;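 active = percent inhibition above a per-plate cutoff, the plate mean of test compounds plus 3 SD, cut at about 30% in these data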;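 note: 0% = DMSO wells with GLD-1 and probe and 100% = wells lacking GLD-1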
Target sequence (Q17339 whole entry, looked up): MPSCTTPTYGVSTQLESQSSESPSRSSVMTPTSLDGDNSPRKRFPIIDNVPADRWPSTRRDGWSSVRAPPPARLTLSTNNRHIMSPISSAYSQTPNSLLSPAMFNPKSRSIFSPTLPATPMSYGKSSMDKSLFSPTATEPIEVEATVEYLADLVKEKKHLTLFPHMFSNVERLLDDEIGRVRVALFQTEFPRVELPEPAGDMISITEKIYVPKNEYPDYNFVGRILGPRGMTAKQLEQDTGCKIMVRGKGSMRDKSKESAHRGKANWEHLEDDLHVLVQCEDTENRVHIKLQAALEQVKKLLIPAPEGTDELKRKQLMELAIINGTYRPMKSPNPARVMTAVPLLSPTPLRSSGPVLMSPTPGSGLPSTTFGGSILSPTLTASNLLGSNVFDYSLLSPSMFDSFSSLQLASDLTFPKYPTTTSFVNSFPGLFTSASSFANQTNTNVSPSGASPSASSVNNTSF
Bim-Mcl-1 – inhibitors of Bim-Mcl-1 interaction, human. Q07820. Bead-based flow cytometry, Bim peptide-Mcl-1 binding. inhibition, % at 10 µM. hit rate 0.1% among 190,000. AID 1009; in the data active = inhibition above about 40%;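 note: 0% = no compound tracer wells and 100% = peptide blocker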
MCL1 BIM primary – inhibitors of human MCL1 binding to BIM-BH3 peptide; inhibition, % at 10.9 µM; hit rate 0.68% among 320,000; Q07820; GST-MCL1 / FITC-Bim-BH3 fluorescence polarization; AID 2057;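 active = inhibition above the mean inhibition of all tested compounds plus 3 SD, set per campaign, cut at about 40% in these data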;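 note: 0% = DMSO wells and 100% = unlabeled Bim-BH3 peptide control; higher means more loss of mP so more displacement of Bim peptide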
Mcl1-Bid inh – disrupts binding of human Mcl-1 to Bid peptide. Q07820. TR-FRET Mcl-1/Bid-Dy647 peptide binding, 1536-well. inhibition, % at 21.7 µM. hit rate 0.97% among 220,000;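 active = compounds that cut the binding signal by more than half at the single screening dose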;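 note: His-tagged Mcl-1 with europium anti-His antibody binding Bid BH3 peptide; 0% = Mcl-1 plus peptide wells and 100% = peptide-only wells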
Mcl1 Noxa PPI – disrupts binding of human Mcl-1 to Noxa peptide; Q07820; TR-FRET Mcl-1/Noxa peptide binding, 2 h; inhibition, % at 21.7 µM; hit rate 1.5% among 220,000;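 active = compounds that cut the protein-peptide binding signal by more than 50% relative to plate controls in a single-dose test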;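 note: His-tagged Mcl-1 with rhodamine Noxa BH3 peptide and terbium anti-His antibody; 0% = Mcl-1 plus Noxa peptide wells and 100% = peptide-only wells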
The depositor's hits bear a star; . = not tested or not shown.

SMILES	Bcl-xL primary	GLD-1 TGE inh	Bim-Mcl-1	MCL1 BIM primary	Mcl1-Bid inh	Mcl1 Noxa PPI
O=C(c1ccccc1CCc1ccccc1)N1CCOCC1	5	1	-4	-4	57*	2
Cc1oc(C)c2c(=O)ccc3c(c12)OC(N)=C(C#N)C3c1ccccc1 (stereo not drawn)	32*	9	.	39	-1	37
Nc1c(S(=O)(=O)c2ccccc2)c2nc3ccccc3nc2n1Cc1ccco1	23	47*	0	11	-6	39
N#C/C(=C\c1ccccc1[N+](=O)[O-])C(=O)NCc1ccccc1	34*	30	.	39	-12	-17
Cc1[nH]c(=S)c(C#N)c2c1CCCC2	1	0	-6	-4	-49	42
Cc1ccc(C2C(C(=O)c3ccco3)=C(O)C(=O)N2c2nnc(C)s2)cc1 (stereo not drawn)	31*	34*	-3	25	-57	6
CC(=O)c1ccc(NC(=O)CC2Nc3cccc4cccc(c34)NC2=O)cc1 (stereo not drawn)	8	8	-1	14	-35	83*
CCOc1ccc(NC(=O)C2Cc3ccccc3CN2S(=O)(=O)CC)cc1 (stereo not drawn)	0	6	1	-5	-24	4
Fc1ccc(/C=N/N2CCN(Cc3ccccc3)CC2)cc1	0	-6	.	-8	.	.
Cc1nnc(SCc2nc3sc(C(=O)O)c(C)c3c(=O)[nH]2)s1	10	0	.	15	0	14
CCN(CC)C(=O)c1sc(NC(=O)c2cc(-c3ccc(C)s3)nc3ccccc23)c(C(=O)OC)c1C	5	-1	0	3	11	61*
CCN(CC)S(=O)(=O)c1ccc(-n2cnc3cc(C)c(C)cc32)nc1	3	-2	.	1	.	.
O=C(/C=C/c1ccc(O)c(O)c1)c1ccc(S(=O)(=O)N2CCCCCC2)cc1	1	11	-2	21	-44	65*
CN(C)C(=O)c1ccc(NC(=O)COC(=O)Cn2cc(C(F)(F)F)ccc2=O)cc1	-2	10	.	-5	.	.
CCN1CCN(C(c2cccs2)C(C)NC(=O)C(=O)N2CCCCC2)CC1 (stereo not drawn)	4	1	.	0	.	.
COc1cc2[nH]c(=O)n(CCC(=O)N3CCN(Cc4ccccc4)CC3)c(=O)c2cc1OC	0	6	-4	-4	-5	3
CN1CCN(c2nc(-c3cccnc3)nc3ccccc23)CC1	1	0	0	3	-11	50
O=C(/C=C/c1ccc([N+](=O)[O-])cc1)c1ccco1	0	2	.	1	.	.
O=C(O)c1cc(-c2ccco2)nn1-c1ccc(Cl)cc1	.	.	-2	.	-13	81*
Cc1cccc(NC(=O)c2cccs2)n1	5	3	5	4	-5	78*
CN1CCc2nc3sc(C(=O)C45CC6CC(CC(C6)C4)C5)c(N)c3cc2C1	24	7	0	28	85*	58*
CCn1c(SCC(=O)N2CCN(C)CC2)nc2c1c(=O)n(C)c(=O)n2C	-3	-4	.	-6	.	.
COCc1cc(=O)[nH]c(Cc2c(Cl)cccc2Cl)n1	4	-1	.	-2	.	.
Cc1ccccc1OCCNC(=O)CNC(=O)c1ccccc1O	6	-2	-4	0	82*	.
C#CCOCCOCCOCCNc1nc(N2CCN(C(=O)[C@H](CCC(=O)O)n3cc(C(N)CC(C)C)nn3)CC2)nc(N2CCN(C(=O)[C@H](CCC(=O)O)n3cc(C(N)[C@H](C)CC)nn3)CC2)n1 (stereo partly drawn)	1	5	1	3	76*	36
SMILES	Bcl-xL primary	GLD-1 TGE inh	Bim-Mcl-1	MCL1 BIM primary	Mcl1-Bid inh	Mcl1 Noxa PPI
CCc1ccc(C(=O)NC2CCCCC2)s1	1	2	-3	4	61*	-3
c1ccc(N2CCN(c3nc(-c4cccs4)nc4ccccc34)CC2)cc1	-3	1	5	-4	-9	0
COC(=O)/C(=C/c1ccco1)NC(=O)c1ccc(Br)o1	9	3	-1	13	-28	3
CC1(OC(=O)c2cnc3ccccc3n2)C(=O)C=C2C=C(c3ccc(C#N)cc3)OC=C2C1=O (stereo not drawn)	25	47*	.	24	.	.
O=[N+]([O-])c1cc(-c2ccc(C(=S)N3CCOCC3)o2)ccc1Cl	37*	19	-1	43*	-2	39
CN(Cc1ccccc1)Cc1nc2c([nH]1)c(=O)[nH]c(=O)n2C	7	4	-4	11	97*	.
Cc1cccc(N2CCN(C(=O)CCc3nc4ccccc4c(=O)[nH]3)CC2)c1C	.	1	.	.	.	.
CSc1nc(SCC(=O)NCc2ccco2)c2c3c(sc2n1)CN(C)CC3	26	3	2	30	34	84*
